# In PubChem BioAssay AID504321 (NMMLSC, 2011):
# Unmarked numbers belong to inactive results. The source made the active and inactive calls.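 The calls were made as follows: active = GFP response vs DMSO above 150% with enough events counted; inconclusive = fewer than 70 events counted for a yeast strain; inactive = the rest.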
# Experiment: MEP2-GFP expression modulation in yeast, confirmation, flow cytometry, third cherry pick, S. cerevisiae (AID 504321);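 also: median per-cell GFP fluorescence by flow cytometry across all yeast cells; ratio of sample to DMSO median GFP so 100% equals the DMSO level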
# Settings: S. cerevisiae MEP2-GFP strain, 3 h, at 10 µM, stronger effect = higher value
row,Compound,GFP response vs DMSO
1,Cc1ccc(C(=O)Nc2nc(-c3ccccn3)cs2)o1,103%
2,Oc1c(Br)cc(Br)c2cccnc12,189% (active)
3,COC(=O)c1cc(=O)c2cccc(OC)c2[nH]1,110%
4,Brc1ccc2ncnc(NCc3ccccc3)c2c1,105%
5,CNc1nc(N)c([N+](=O)[O-])c(Nc2ccccc2OC)n1,105%
6,CNc1cccc2c1C(=O)c1ccccc1C2=O,114%
7,COC(=O)COc1c(Cl)cc(Cl)c2ccc(C)nc12,118%
8,Cc1cccc(C)c1Nc1ncnc(N)c1[N+](=O)[O-],103%
9,Cn1c(NCCO)nc2c(c1=O)C1(CCCCC1)Cc1ccccc1-2,108%
10,Nc1[nH]c(=O)nc(Nc2ccccc2)c1N=O,108%
11,CC(C)Nc1ncnc2ccc(Br)cc12,112%
12,CSc1nc(S(C)(=O)=O)nc2[nH]c(=O)[nH]c12,110%
13,Nn1cnc2c(c1=O)C1(CCCCC1)Cc1ccccc1-2,116%
14,Cc1ccc2c(C)ccc(O)c2n1,114%
15,O=C(/C=C/Nc1cccc(O)c1)c1ccccc1,112%
16,N#Cc1c(N)nc(N)nc1Nc1ccc(Br)cc1,110%
17,CC(=O)Nc1ccc(-c2nc3ccccc3o2)cc1,110%
18,COc1cccc2c(Cl)c(CCCl)c(C)nc12,101%
19,O=C(O)c1ccc2cccc(O)c2n1,110%
20,COc1ccc(OC)c(Nc2nc(NCCC(C)C)nc(N)c2[N+](=O)[O-])c1,108%
21,COCC(C)NC(=O)CCS(=O)(=O)c1nc(-c2ccc(OC)cc2)cc(C(F)(F)F)n1 (stereo unspecified),112%
